Assay results: PubChem BioAssay AID1259416 (Broad Institute, 2018)
Where “and” joins values, the source holds several entries; their conditions need not be identical. Equal entries are not always repeated. Among all 69,000 compounds or so, about 2,600 (3.8%) were called active. No stated cut-off is given here; in the data, active means activity change below about -70% (passing the limit was not always enough); inconclusive means no clear call, values can overlap the other calls. Only a selection was taken, and actives are over-represented in it overall. The source holds several records for some structures; these can differ, active in one and inactive in another.

Test: inhibitors of Toxoplasma growth in IFN-γ-primed hosts – cell-based, primary screen (AID 1259416);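 further: host cells are HeLa cells infected with Toxoplasma gondii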
Settings: Toxoplasma gondii growth in IFN-gamma-treated host cells; stronger effect = lower value; concentration not given here
In the case of `CC[N+]1(C)CCCC(OC(=O)C(O)(c2ccccc2)c2ccccc2)C1` (stereo not drawn), the activity change, negative = inhibition is reported as -81.7% (active) and 11.1% (inactive) and 46.8% (inactive). With `CCc1cnc(C)nc1N1CCC2(CC1)CN(C)CCN2C` the activity change, negative = inhibition was -5.22% (inactive). With `COc1cc([C@@H]2c3cc4c(cc3[C@H](OC(C)=O)[C@H]3COC(=O)[C@H]23)OCO4)cc(OC)c1OC` the activity change, negative = inhibition was -81.8% (active). For `CN1CCC2(COCc3cnc(NCc4ccco4)nc32)C1` (stereo not drawn), the activity change, negative = inhibition was -59.4% (inactive). With `c1cc(-c2cccc3c2CCNC3)cc(-n2cnnc2)c1` the activity change, negative = inhibition was -1.55% (inactive). For `C/C=C/c1ccc(C2[C@@H]3CN(S(C)(=O)=O)C[C@H]2N3)cc1` (stereo partly drawn), the activity change, negative = inhibition was 4.19% (inactive). For `CC(=O)O[C@H]1CC[C@@]2(C)C(=CCC3C2CC[C@]2(C)C(=O)CCC32)C1` (stereo partly drawn), the activity change, negative = inhibition was -55.1% (inactive). In the case of `COc1ccc(OC)c(NC(=O)c2cc3cccnc3n(Cc3ccccc3F)c2=O)c1`, the activity change, negative = inhibition is reported as 10.9% (inactive). With `CCc1ccc(NC(=O)c2cc3cccnc3n(Cc3ccccc3F)c2=O)cc1` the activity change, negative = inhibition was 49.4% (inactive). In the case of `CC(C)N1C[C@H]2CN(C(=O)c3cccs3)C[C@@H]2C1`, the activity change, negative = inhibition is reported as 13.5% (inactive). With `COc1ccc(NC(=O)c2cc3cccnc3n(Cc3ccc(Cl)cc3)c2=O)c(OC)c1` the activity change, negative = inhibition was 113% (inactive). In the case of `CCCCCCCCCCCCCC(=O)O[C@@H]1[C@@H](C)[C@@]2(O)[C@@H](C=C(CO)C[C@]3(O)C(=O)C(C)=C[C@@H]23)[C@@H]2C(C)(C)[C@]12OC(C)=O`, the activity change, negative = inhibition is reported as -78.2% (active) and -67.3% (inactive). In the case of `O=C(Nc1cccc(F)c1)N1CC2CNC(C2)C1` (stereo not drawn), the activity change, negative = inhibition is reported as -49% (inactive). In the case of `COc1ccc2c(c1)C1(CCN(C(=O)C(C)(C)NC(=O)OCc3ccccc3)CC1)CC2CC(=O)O` (stereo not drawn), the activity change, negative = inhibition is reported as 0.749% (inactive). In the case of `c1ccc2c(c1)[I+]c1ccccc1-2`, the activity change, negative = inhibition is reported as -75.9% (active) and -69.4% (inactive). For `CC(Cc1ccccn1)N(C)Cc1ncc[nH]1` (stereo not drawn), the activity change, negative = inhibition was 15.6% (inactive). For `O=C(Nc1ccccc1)c1c(O)c2cccnc2n(Cc2ccccc2)c1=O`, the activity change, negative = inhibition was -29% (inactive). In the case of `Cc1nc(N2CCCN3CCC[C@H]3C2)c2cnn(C)c2n1`, the activity change, negative = inhibition is reported as 2.34% (inactive). In the case of `CCN1CCO[C@@H]2CN(Cc3ccc4ccccc4n3)C[C@H]2C1`, the activity change, negative = inhibition is reported as -44.8% (inactive). With `CNC(=O)[C@H]1CC2CN(C(=O)Cc3cccs3)CC2N1C` (stereo partly drawn) the activity change, negative = inhibition was -9.27% (inactive). For `CC(C)c1ccc(NC(=O)c2cc3cccnc3n(Cc3ccc(Cl)cc3)c2=O)cc1`, the activity change, negative = inhibition was 70.6% (inactive). In the case of `Cc1cc(C)cc(NC(=O)c2c(O)c3cccnc3n(Cc3ccccc3)c2=O)c1`, the activity change, negative = inhibition is reported as 135% (inactive). For `C=CCNC(=O)c1cn(Cc2ccc(C)o2)cc(C(=O)N2CCCCCCC2)c1=O`, the activity change, negative = inhibition was -1.9% (inactive). For `CN(Cc1ncc[nH]1)C1CCC2(CCNCC2)CC1`, the activity change, negative = inhibition was -23.6% (inactive). For `CC(C)(Cc1c[nH]c2ccc(Cl)cc12)NCCOc1ccccc1OCC1CC1`, the activity change, negative = inhibition was -75.1% (active) and -81.3% (active). With `COc1ccc(CN2CCCC23CCCN(C(=O)Cc2ccc(Cl)cc2)C3)cc1F` (stereo not drawn) the activity change, negative = inhibition was 84.8% (inactive). With `CC(NC(=O)c1c(O)c2cccnc2n(Cc2ccccc2)c1=O)c1ccccc1` (stereo not drawn) the activity change, negative = inhibition was -120% (active). With `CO[C@@H]1CCN(C(=O)c2ccc(C)cn2)[C@H]2CN(CC3CC3)C[C@@H]12` the activity change, negative = inhibition was 294% (inactive).
